The record followed here is PubChem BioAssay (EPA / NIEHS).

Structures are written as SMILES. “And” between values parts separate entries of the source, which are not always exact repeats. Equal values may be shown once. Records with an inconclusive call do not appear. Where a structure was tested more than once in an assay, its records may differ in their call. The source made the active and inactive calls. Rule for the calls: active = hit-call score of the fitted dose curve at least 0.9, where 1 is the maximum; inconclusive = response in the unintended direction; inactive = score below 0.9.

Read-out in the test: xenobiotic metabolism (CYP1A2), CYP1A2 (gene 1544)
In words: CLD_CYP1A2_6hr: CellzDirect (CLD) Gene Expression Assay for xenobiotic metabolism (CYP1A2) at 6 hours (AID 2283663).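 For AC50: potency is for induction meaning a rise in mRNA above DMSO.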 Here is the method:
CLD_6hr is a cell-based, multiplexed-readout assay that uses hepatocyte, a human liver primary cell, with measurements taken at 6 hours after chemical dosing in a 96-well plate.CLD_CYP1A2_6hr is one of 16 assay component(s) measured or calculated from the CLD_6hr assay. It is designed to make measurements of mRNA induction, a form of inducible reporter, as detected with chemiluminescence signals by Quantitative Nuclease Protection Assay (qNPA) technology.Data from the assay component CLD_CYP1A2_6hr was analyzed at the endpoint, CLD_CYP1A2_6hr, in the positive analysis fitting direction relative to DMSO as the negative control and baseline of activity. Using a type of inducible reporter, gain-of-signal activity can be used to understand changes in the reporter gene as they relate to the gene CYP1A2. Furthermore, this assay endpoint can be referred to as a primary readout. To generalize the intended target to other relatable targets, this assay endpoint is annotated to the cyp intended target family, where subfamily is xenobiotic metabolism.
Human hepatocyte cultures were treated daily for two consecutive days with fresh dosing solutions containing appropriate concentrations of the 320 ToxCast chemicals (chemical identities were blinded to CellzDirect and other ToxCast collaborators), vehicle control (0.2% DMSO), and positive control inducers as summarized in Table 1. Due to the large number of treatment groups and chemicals examined, the ToxCast chemicals were divided into two groups (spanning two independent cultures of hepatocytes from separate donor preparations (Hu778: ToxCast plates 1 and 2; Hu776: ToxCast plates 3 and 4). Each preparation of human hepatocyte cultures was treated with respective vehicle control, medium only control, set of six positive controls/reference chemicals for the five hepatic receptor pathways, and a subset of eight of the ToxCast chemicals (indoxacarb, pyrithiobac-sodium, norflurazon, cyhalofop-butyl, methomyl, thiram, acetochlor, and propiconazole). These replicate data, coupled with internal replicates designed within the blinded ToxCast chemical library, provided additional data to evaluate interindividual differences between hepatocyte preparations and their potential impact on chemical profiles.Cell morphology and integrity were evaluated using phase-contrast microscopy as an indicator of hepatocyte cell health (Tyson & Green, 1987). Cultures for each treatment group (i.e., media, vehicle [0.2% DMSO], positive control inducers [multiple concentrations], and the ToxCast chemicals [multiple concentrations]) were observed and cell morphology was assessed relative to vehicle control cultures at each harvest time point (0, 6, 24, or 48 h). […] Images were evaluated at the conclusion of the study to assess changes in cell integrity and account for the effects of chemical exposure on uncharacteristic changes in concentration-dependent gene expression profiles. The results from these determinations of apparent cytotoxicity were annotated (yes/no) alongside the corresponding qNPA data for reference.At the conclusion of each treatment period, hepatocyte cultures (96-well) were washed with 1 volume of HBSS, lysed by addition of 25 ul ArrayPlate lysis buffer (HTG, Tucson, AZ), and 70 ul/well of Denaturation Oil, denatured by incubation at 95C for 10 min, and frozen at approximately -70C until analysis by nuclease protection assay (qNPA) (Roberts et al., 2007). For qNPA analysis, cell lysates were thawed at 50C for approximately 30 min, qNPA probes were added, and samples were incubated at 95C for 10 min to begin the detection process by denaturing the target RNA, dissociating the duplexes and secondary structure hybridization. At the conclusion of the hybridization period, S1 nuclease reagent was added to each sample to digest all nonprotected nucleotides at 50C for 60-90 min. […]
Turning to `COc1ccc(C(c2ccc(OC)cc2)C(Cl)(Cl)Cl)cc1`, the AC50 – broadly, the concentration at which the activity in the assay is half-maximal – was 17.3 µM (active). For `C=CC1(C)OC(=O)N(c2cc(Cl)cc(Cl)c2)C1=O` (stereo not given), the AC50 was 0.828 µM (active). `CON(C)C(=O)Nc1ccc(Cl)c(Cl)c1`: the AC50 is 0.752 µM (active). Take `CCNc1nc(Cl)nc(NCC)n1`: the call was inactive. Turning to `COC(=O)c1ccccc1C(=O)OC`, the molecule was classed as inactive. Consider `COc1nc(C)nc(NC(=O)NS(=O)(=O)c2ccccc2CCC(F)(F)F)n1`, for which the AC50 was 2.44 µM (active) and the result was inactive. As for `N#CC(CCc1ccc(Cl)cc1)(Cn1cncn1)c1ccccc1` (stereo not given), the AC50 was 1.89 µM (active). Regarding `COc1nc(C)nc(NC(=O)NS(=O)(=O)c2ccccc2Cl)n1`, the outcome was inactive and the AC50 was 0.00149 µM (active). With `CCc1nn(C)c(C(=O)NCc2ccc(C(C)(C)C)cc2)c1Cl`, the AC50 is 20 µM (active). Still for that read-out and setting: the same measure for `COc1cnc(OC)n2nc(NS(=O)(=O)c3c(OCC(F)F)cccc3C(F)(F)F)nc12`: 0.255 µM (active). Consider `C=CCC1=C(C)[C@@H](OC(=O)[C@@H]2[C@@H](C=C(C)C)C2(C)C)CC1=O`, for which the molecule was classed as inactive. In the case of `COC(=O)C(C)Oc1ccc(Oc2ccc(Cl)cc2Cl)cc1` (stereo not given), the AC50 was 3.97 µM (active) and 4.91 µM (active); the call was inactive. Turning to `O=C(Nc1ccccc1)Nc1ccnc(Cl)c1`, the AC50 is 8.16 µM (active).

Turning to `CCCCOC(=O)c1ccccc1C(=O)OCCCC`, the AC50 was 3.87 µM (active) and the outcome was inactive.

As to `CCCCNC(=O)OCC#CI`, the AC50 is 0.591 µM (active) and the molecule was called inactive.

`Fc1ccc(Oc2ccnc3cc(Cl)cc(Cl)c23)cc1`: the AC50 was 5.01 µM (active).

For the molecule `C#CCOS(=O)OC1CCCCC1Oc1ccc(C(C)(C)C)cc1` (stereo not given), the AC50 was 1.9 µM (active). Turning to `CC1COC(Cn2cncn2)(c2ccc(Oc3ccc(Cl)cc3)cc2Cl)O1` (stereo not given), the call was inactive.

Take `CC(C)Oc1cc(-n2nc(C(C)(C)C)oc2=O)c(Cl)cc1Cl`: the AC50 was 2.19 µM (active). On to `O=C(O)COc1nc(Cl)c(Cl)cc1Cl`, for which the outcome was inactive.

`CCNc1nc(Cl)nc(NC(C)C)n1`: the AC50 was 1.62 µM (active). As for `CCCC1COC(Cn2cncn2)(c2ccc(Cl)cc2Cl)O1` (stereo not given), the AC50 is 3.01 µM (active).

For `CCOC(=O)CC(SP(=S)(OC)OC)C(=O)OCC` (stereo not given), the concentration at half-maximal activity (AC50) is 3.97 µM (active).

For `COc1nc(NC(C)C)nc(NC(C)C)n1`, the result was inactive. On to `CCCCNC(=O)n1c(NC(=O)OC)nc2ccccc21`, for which the call was inactive. Same read-out and setting: the same measure for `COP(N)(=O)SC` (stereo not given): “inactive”. With `O=C(O)c1nc(Cl)ccc1Cl`, the AC50 is 6.11 µM (active) and the molecule was called inactive. In the case of `CNC(=O)ON=CC(C)(C)SC`, the outcome was inactive. As to `CC1=C(C(=O)Nc2ccccc2)SCCO1`, the AC50 is 7.64 µM (active). On to `N#Cc1nn(-c2c(Cl)cc(C(F)(F)F)cc2Cl)c(N)c1S(=O)C(F)(F)F` (stereo not given), for which the molecule was called inactive. As to `Cc1ccc(-c2c(Cl)nc(C#N)n2S(=O)(=O)N(C)C)cc1`, the outcome was inactive. Same read-out and setting: in the case of `CCOP(=S)(OCC)SCn1c(=O)oc2cc(Cl)ccc21` it was “inactive”; in that of `N#Cc1cc(Br)c(O)c(Br)c1`, “inactive”.

Turning to `COP(=S)(OC)Oc1nc(Cl)c(Cl)cc1Cl`, the AC50 was 6.12 µM (active).
